Source: PubChem (National Center for Advancing Translational Sciences (NCATS))
Pf Dd2 growth: inhibitors of Plasmodium falciparum Dd2 growth. Potency, µM (highest dose often 28.9 µM), for inactives: top-dose activity, negative = inhibition, usual class: inhibitors. AID 1347417. 120,000 tested, 4.3% active. P. falciparum Dd2 growth, SYBR Green, 72 h; active = well fitted inhibition curve with a large enough effect;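 also: plate controls were DMSO vehicle for no effect and reference drug for full effect; nearly all actives have a fitted effect of over 65% in size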
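Readout: SYBR Green fluorescence, 485 nm excitation, 535 nm emission, after ~16 h lysis at 37C. Before that, Dd2-infected red cells (2.5% hematocrit) grew 72 h with compound, 29 uM top final concentration.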
Numbers without * were called inactive; i = inactive; [ ] = another dose, or the depositor's remark. Shown is part of a subset that was picked to be rich in hits. Potency is read from the fitted curve at half-maximal effect.

SMILES	Pf Dd2 growth
N[C@@H]1CCN(Cc2ccccc2OCc2ccc(Cl)cc2)C[C@H]1O	4.5µM*
COCCN1CCC(N2CCN(S(=O)(=O)c3ccc(C)c(Cl)c3)CC2)C1=O (configuration not stated)	-24%
CN1C(=O)N(C)C2(CCN(Cc3cn4cc(Cl)ccc4n3)C2)C1=O (configuration not stated)	i
COc1ccc(Cn2c(C(=O)O)c(CNCc3ccc(SC)cc3)c3ccc(OC)cc32)cc1	7.9µM*
CCc1cc(N2CCCC(C(=O)c3sccc3C)C2)ncn1 (configuration not stated)	i
CC(=O)Nc1ccc(CNC2(Cc3cc(CN(C)Cc4ccccc4)on3)COC2)cc1	0%[44.1 µM]
CCOc1cc(C2c3c(oc4cc(C)cc(C)c4c3=O)C(=O)N2CCO)ccc1O (configuration not stated)	19%
CCCN(CCC)CC(O)Cn1cc(/C=C/C(=O)c2ccc(Br)cc2)c2ccccc21 (configuration not stated)	3.2µM*
COc1ccccc1N1CCN(C2CCCN(Cc3nc(C(N)=O)no3)C2)CC1 (configuration not stated)	-21%
Nc1cccc(-c2cn(C[C@H]3CC4CCN3C[C@@H]4C(=O)NC3CC3)nn2)c1 (some centres not stated)	-2%[44.1 µM]
Cc1c(Cl)cccc1-n1ncc(C(=O)N2CCN(c3ncccn3)CC2)c1C1CCN(C(=O)OC(C)(C)C)CC1	i
CN1C(=O)CCC2(CNC(=O)c3ccccn3)CCC=C12 (configuration not stated)	19%
COc1ccc(N2CC(c3noc(-c4ccc(OC(F)(F)F)cc4)n3)CC2=O)cc1 (configuration not stated)	31%
O=C(c1cccc(Br)c1)N1CCC2(CC1)CC(O)CCO2 (configuration not stated)	-14%
Cc1nc2ccc(C(=O)N3CC(=O)N(c4ccc(Cl)cc4)CC3C)cc2[nH]1 (configuration not stated)	-10%
O=C(Nc1ccc(F)cc1F)N1C[C@@H](F)[C@@H](OCc2nc3ccccc3[nH]2)C1	-2%[44.1 µM]
Cc1ccc(-c2nc(CSc3nncn4c3cc3occc34)c(C)o2)cc1	-12%
Cc1ccccc1CC(=O)N(C)CC1CCOCC1	-10%
COc1ccc(N(CC(=O)NCc2ccc(F)cc2)S(=O)(=O)c2c(C)n[nH]c2C)cc1	13%
COc1ccccc1-c1cnc(NC(=O)c2ccc(F)c(Cl)c2)c2c1CCO2	-20%[44.1 µM]
N#Cc1ccc(CN2CCC3(CC2)COc2ccccc2NC3=O)cc1	10µM*
CCn1c(=O)cc(OCC(=O)N2CCN(c3cccc(C)c3C)CC2)c2ccccc21	46%
O=C(COc1ccccc1)Nc1ccc2nc(SCC(=O)N3CCCC3)sc2c1	11µM*
CC(=O)c1ccc(NC(=O)c2sc3nc4c(cc3c2N)N2CCC4CC2)cc1	-15%
O=C(C1CCC1)N1CCC(N(C(=O)C2CC2)C2CCOCC2)CC1	57%
SMILES	Pf Dd2 growth
O=C1CC(c2ccccc2)N(C(=O)C2CC2)CCCN(C(=O)COc2ccc(F)cc2)CCN1 (configuration not stated)	-13%
O=C(NCCc1ccccc1)c1ccc(CSc2nc3ccncc3n2Cc2ccccc2)cc1	8.9µM*
CCN(CC1CCCO1)C(=O)C1CCN(c2nc(-c3ccccc3)nc3c2CCC3)CC1 (configuration not stated)	11µM*
CC(CNc1nccc(C2(c3ccccc3Cl)CCNCC2)n1)CN(C)C (configuration not stated)	-12%
COc1ccc(CN(CC2CCCO2)C(=O)C2CCN(CC(N)=O)CC2)cc1 (configuration not stated)	-20%
CCOC(=O)c1cnc2ccc(OC(F)(F)F)cc2c1Nc1ccccc1C(=O)O	10µM*
CN(C)C(=O)c1ccc(CC2CC(=O)N(c3ccccc3)C2)nc1 (configuration not stated)	7%
Cn1cnc(S(=O)(=O)N2CCCN(CC3CCCCC3)CCNC(=O)CC2c2ccccc2)c1 (configuration not stated)	i
O=C(c1ccccc1F)N1CCC(N2CCNC2=O)CC1	16%[44.1 µM]
COc1cccc(N2CC(C(=O)N3CCC(C#N)CC3)NC2=O)c1 (configuration not stated)	-5%[44.1 µM]
COc1cccc(-n2c(=O)c3c4c(sc3n(Cc3ccc(F)cc3Cl)c2=O)CCCC4)c1	13%
COc1ccc(-c2ccccc2NC(=O)C2CCCN2C(=O)C2(C)CC2)cc1 (configuration not stated)	-10%
COc1ccc(Cl)cc1NC(=O)N1CCC(CN2CCCCCC2)CC1	-11%
O=C(NC(=O)c1ccc(F)cc1)Nc1ccc(-c2cc(C(F)(F)F)nn2-c2ccccc2)cc1	27%
CC(C)c1nc2c(c(-c3ccc(O)cc3)n1)CN(C(=O)c1ccccc1F)CC2	-8%
O=C1Nc2ccccc2CC12CCCN2Cc1ccc(Cl)cc1 (configuration not stated)	6%
CCCCNc1oc(-c2ccc(COc3ccccc3C)o2)nc1C#N	11µM*
COc1cccc(N2C(=O)NC(=NC3CCCCC3)C23CCN([S+](=O)([O-])c2cccs2)C3)c1 (configuration not stated)	-10%
CC(C)(O)CCc1ccc(C(=O)NCCc2c[nH]c(=O)[nH]c2=O)cc1	-9%
COCc1nc(-c2ccc(OC3CCN(C(=O)Nc4cccc(C)c4)C3)cc2)no1 (configuration not stated)	24%[5.79 µM]
Cc1ccc(NC(=O)N2CC(C(=O)N(C)C)C3(CCOCC3)C2)cc1F (configuration not stated)	11%
O=C(Cn1ncc2c3ccccc3n(Cc3ccccc3F)c2c1=O)NC1CCCCCC1	-24%
